Screening data: PubChem BioAssay, National Center for Advancing Translational Sciences (NCATS)
FMDV antiviral: High Throughput Screening for Foot and Mouth Disease Virus Antivirals. FMDV antiviral cell-based qHTS. Potency, µM (titrated, usually from 57.9 µM), without a hit: at the highest dose activity change, negative = inhibition, hits mostly inhibitors. 410,000 compounds, 1.2% hits; calls by dose curve; tested in HEK293T cells; further: read-out not given here; potency means the concentration at half of the fitted maximal effect; on the % scale 0 is the no-effect control and ±100 the full control effect; nearly all actives have a fitted effect of over 45% in size
Shiga inhibitor: A qHTS for Small Molecule Inhibitors of Shiga Toxin; Vero cells, Shiga toxin protein synthesis inhibition reporter; inhibition, % at 38.7 µM; 290,000 compounds, 9.2% hits; AID 2315, 2010; in the data active means inhibition mostly above about 28%, no sharp cut-off; inactive means mostly below about 43%; further: 0% is about no effect
Sm TGR block: qHTS Assay for the Inhibitors of Schistosoma Mansoni Peroxiredoxins. Potency, µM (series often up to 114 µM), inactives show at the highest dose activity change, negative = inhibition, actives largely listed as inhibitors. 360,000 compounds, 3% hits. purified TGR, DTNB reduction, TNB absorbance 405 nm. Schistosoma mansoni thioredoxin glutathione reductase (TGR), Q962Y6; active means well fitted inhibition curve with a large enough effect; inconclusive means small, poorly fitted or top-dose-only effect; inactive means no such curve, though single readings can be large or run the other way; further: potency means the concentration at half of the fitted maximal effect; on the % scale 0 is the no-effect control and ±100 the full control effect; nearly all actives have a fitted effect of over 60% in size
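Kinetic colorimetric format: TGR-catalysed, NADPH-driven DTNB reduction monitored via TNB absorbance. Enzyme dispensed at 20 nM; compound exposure 15 min at room temperature before reaction start.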
CHX counter: Cycloheximide Counterscreen for Small Molecule Inhibitors of Shiga Toxin | cell reporter, cycloheximide protein synthesis inhibition counterscreen | max response, % | 300,000 compounds, 12% hits; in the data active means max response mostly above about 13%, no sharp cut-off; inactive means mostly below about 14%; further: read at 38.3 µM for the half of the compounds with a filed dose; 0% is about no effect
* = called active by the depositor; ? = inconclusive; · = no result given; + = active, no number; [ ] = remark or other dose. The list is not random: actives were taken first. Their share in the collection is about 12%.

SMILES	FMDV antiviral	Shiga inhibitor	Sm TGR block	CHX counter
CN1C(=O)NC(=O)[C@]2(Cc3ccccc3N3CCN(c4ccccc4)CC32)C1=O (stereo not given in full)	19%	13	?	31*
COc1cc(/C=N/Nc2ccc([N+](=O)[O-])cn2)cc(OC)c1O	?	17	-15%	25*
C=CCNc1ncnc2c1cnn2-c1cccc(C)c1	15%	+	-2%	34*
CCN(CC)S(=O)(=O)c1ccc(NCC2COc3ccccc3O2)c([N+](=O)[O-])c1 (stereo not given)	0%	21	-2%	20*
C=CCn1c(COc2ccc(OC)cc2)nc2ccccc21	64%	33	-22%	44*
O=C(CSc1ccccn1)Nc1ccc(F)c([N+](=O)[O-])c1	14%	0	-18%	3
C=C1CCN(C(CC(C)C)C(=O)Nc2nc3ccc(Cl)cc3s2)S(=O)(=O)c2ccccc21 (stereo not given)	·	9	·	6
COc1ccc(-c2csc(NC(=O)C3=NN(c4ccccc4)C(=O)CC3)n2)cc1	20µM*	50	-2%	23*
C=CCn1c(SCC(=O)N2c3ccccc3Sc3ccccc32)nnc1-c1ccco1	-9%	0	?	1
CCCc1[nH][nH]c(=O)c1C(c1ccccc1)C(C#N)C#N (stereo not given)	-2%	3	2.5µM*	-2
COc1cc(-c2noc(-c3ccc(N4CCN(C)CC4)c([N+](=O)[O-])c3)n2)cc(OC)c1OC	-11%	·	-33%	·
Cc1cc(N2CCCC2)c(F)cc1/C=C\[N+](=O)[O-]	22µM*	5	-25%	21
O=C1CC(N2CCN(C(c3ccccc3)c3ccccc3)CC2)C(=O)N1Cc1ccc(N2CCCC2=O)cc1 (stereo not given)	-12%	5	-9%	9
Cc1cc(C)c(S(=O)(=O)/N=C2\C=CC(=O)C(Cl)=C2)c(C)c1	55%	-17	4µM*	4
O=C(NCCc1ccccc1)c1cc(-c2ccc3c(c2)OCO3)on1	13%	0	0%	-3
CCc1ccc(C(=O)CSC2=C(C#N)C(c3ccco3)C(C(C)=O)=C(C)N2)cc1 (stereo not given)	·	32	?	30*
Cc1cc(C)c(OCC(=O)Nc2cccc(O)c2)cc1C	-14%	59*	1%	28*
O=C(Nc1ccc(Cl)c([N+](=O)[O-])c1)Nc1nc2ccccc2s1	·	22	9%	4
FC(F)(F)c1cnc(NNC(=S)Nc2ccccc2Cl)c(Cl)c1	10µM*	-9	1%	0
O=CN1CCN(C(C(=O)NC2CCCC2)c2cc3c(cc2[N+](=O)[O-])OCO3)CC1 (stereo not given)	19%	9	-4%	10
Cc1ccccc1OCC(=O)Nc1ccc(N2CCOCC2)cc1N1CCOCC1	3%	·	-20%	·
COc1ccc(/C=C2\C(=O)ON=C2c2cccc([N+](=O)[O-])c2)cc1	·	45	11µM*	-4
N[C@@H](C(=O)O)[C@@H](CC(=O)O)c1ccc(Cl)cc1	-7%	·	·	·
CCNc1ncc2ncc(=O)n(Cc3cccs3)c2n1	-12%	·	·	·
COc1ccc(C(=O)O/N=C(\N)c2ccccn2)cc1	2µM*	-29	3%	-11
SMILES	FMDV antiviral	Shiga inhibitor	Sm TGR block	CHX counter
COc1ccc(C2c3c(n(C)c4ccccc34)C(=O)N2CC(=O)Nc2ccc(C)c(Cl)c2)cc1 (stereo not given)	-14%	·	-8%	·
CC(=O)Nc1ccc(SCC(c2ccccc2)N2CCN(C)CCC2=O)cc1 (stereo not given)	·	116*	·	68*
COc1ccc(CN2CCOc3ccc(CN4CCC(Oc5cccnc5)CC4)cc3C2)cc1C	-29%	·	·	·
CC(Oc1ccc(Cl)cc1Cl)c1nc(-c2ccccn2)no1 (stereo not given)	·	97*	-22%	36*
COC(=O)N1CCC[C@@]2(CCN(C(=O)Nc3cccc(C#N)c3)C2)C1	-16%	·	·	·
CCn1c(SCC(N)=O)nnc1-c1ccco1	13%	-8	-12%	-4
COc1cccc(C(=O)Nc2ccc(N3CCN(C(=O)c4cccs4)CC3)cc2)c1	32µM*	-3	5%	8
O=C(CSc1nnc(Nc2ccccc2F)s1)Nc1cccc(S(=O)(=O)N2CCCCC2)c1	?	75*	-6%	42*
CC(C)C(=O)OCC(=O)NCc1ccccc1Cl	13%	28	20%	29*
COc1ccc(C2CC(c3ccc(Cl)cc3)=NN2C(=O)c2cccc([N+](=O)[O-])c2)cc1 (stereo not given)	1%	14	-6%	19*
COc1cc(C2c3cc4c(cc3C(OC3OC5COC(C)O[C@@H]5C(O)C3O)C3COC(=O)C23)OCO4)cc(OC)c1O (stereo not given in full)	2%	·	·	·
O=C1/C(=C/c2ccncc2)N=C2CCCCCN12	3%	-6	-16%	11
CC1CCN(S(=O)(=O)c2cc(C(=O)NCc3ccccc3)n(C)c2)CC1	-13%	·	2%	·
Cc1cc2nc(N3CCC(NC(C)c4nc(-c5ccccn5)no4)CC3)nc(C)c2cc1C (stereo not given)	-4%	·	·	·
O=C(CSc1c[nH]c2ccccc12)N1CCCc2ccccc21	-12%	-2	9%	-2
S=C(NNc1ccnc2cc(Cl)ccc12)Nc1ccccc1Cl	?	52	-10%	23*
COc1cccc(NC(=O)C2CCN(c3nc4ccccc4nc3C(F)(F)F)CC2)c1	0%	·	6%	·
Cc1ncc2c(c1CNC(=O)c1ccc3c(c1)OCO3)CCN(C(=O)/C=C/c1ccccc1Cl)C2	-5%	·	·	·
Cc1ccc(-n2nnnc2SCn2nnc3ccccc3c2=O)cc1	-14%	95*	-23%	62*
COc1ccc(-c2nc3ccccc3n2OC(C)C(=O)O)cc1 (stereo not given)	23%	76*	18%	35*
COC(=O)c1ccccc1NC(=O)Cn1c(=O)n(CCCC(=O)NCc2ccccc2OC)c(=O)c2ccccc21	-30%	·	10%	·
O=C(/C=C/NNC(=O)c1ccccc1)c1ccccc1	11%	20	0%	27*
Cc1c(Cl)cccc1Nc1nc(N)nc(CSC(=S)N2CCOCC2)n1	52%	76	-13%	39*
CN(CC(=O)Nc1cccc(F)c1)S(=O)(=O)c1ccc2c(c1)n(C)c(=O)c(=O)n2C	10%	·	-2%	·
O=[N+]([O-])c1cccc(NC(=S)Nc2nc(-c3ccccc3Cl)cs2)c1	-19%	75*	-19%	33*
SMILES	FMDV antiviral	Shiga inhibitor	Sm TGR block	CHX counter
Cc1ccc(-c2nc(N3CCOCC3)s[n+]2-c2ccccc2)cc1	38%	85*	-13%	62*
CCc1nc(OCc2ccco2)c2sc3nc4c(cc3c2n1)COC(C)(C)C4	?	5	10µM*	4
Cc1ccsc1C(=O)Nc1nnc(-c2ccco2)o1	18%	14	2%	18*
O=C(NCCS(=O)(=O)NCc1ccccc1)c1ccc2c(c1)OCO2	5%	·	-1%	·
Oc1[nH]c2ccccc2c1C=Nc1ccc2c(c1)OCO2	-5%	68*	2%	65*
COc1ccc(NC(=O)Cn2c(SCc3ccc(C)cc3)nc3cccnc32)c(OC)c1	-2%	·	-9%	·
Cc1cccc(CNC(=O)c2cnn(-c3ncc(C)c(-c4ccc(F)cc4)n3)c2C)n1	-10%	·	·	·
CCC(=NC(C)c1ccccc1)c1c(O)n(C)c(=O)n(C)c1=O (stereo not given)	13µM*	-12	-3%	2
